Experimental data: PubChem BioAssay (EPA / NIEHS)
Inconclusive results are not listed. Active and inactive are the calls of the source. The calls were made as follows: active = hit-call score of the fitted dose curve at least 0.9, where 1 is the maximum; inconclusive = response in the unintended direction; inactive = score below 0.9.

Experiment: ACEA_AR_antagonist_AUC_viability: ACEA Biosciences xCELLigence Real-Time Cell Analysis on Androgen Receptor Antagonism for Viability (AID 2283776);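 also: area under impedance growth curve at 80 h after dosing as viability; hits lower the growth signal relative to DMSO meaning cytotoxicity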
Method: ACEA_AR_antagonist is a cell-based, single-readout assay that uses 22Rv1, a human prostate cancer cell line, with measurements taken at 80 hours after chemical dosing in a 384-well plate, although TO5 and TO6 (mc0.srcf) used a 96-well plate. Differences in plate size can be ignored given data normalization.ACEA_AR_80hr is one of two assay component(s) measured or calculated from the […] assay. It is designed to make measurements of real-time cell-growth kinetics, a form of growth reporter, as detected with electrical impedance signals by Real-Time Cell Electrode Sensor (RT-CES) technology.Data from the assay component ACEA_AR_antagonist_AUC_viability was analyzed in the positive analysis fitting direction relative to DMSO as the negative control and baseline of activity. Using a type of growth reporter, loss-of-signal activity can be used to understand changes in the viability. Furthermore, this assay endpoint can be referred to as a secondary readout, because this assay has produced multiple assay endpoints where this one serves a viability function. To generalize the intended target to other relatable targets, this assay endpoint is annotated to the cell cycle intended target family, where the subfamily is cytotoxicity.
The xCELLigence system Multi-E-Plate stations were used to measure the time-dependent response to chemicals. Each compound was tested in an eight-point, 1:4 serial dilution series starting at a maximum final concentration of 100 uM. A maximum starting concentration of 0.5% DMSO was present in the 100 uM chemical samples and was diluted along with the test article dilution series. The screen was performed in biological duplicate using two separate, 96-well, E-Plates 96 for each dilution series (n = 2). Positive controls (MG132 and testosterone) and a negative control (assay media) were tested in quadruplicate on each testing plate. Then, 0.5% and 0.125% DMSO were tested in duplicates in each plate to serve as solvent controls for the 2 highest concentrations of testing compounds: 100 uM and 25 uM. Reference compounds were tested with 8 concentrations with 1:5 serial dilutions. All screening was carried out by ACEA Biosciences, Inc. (San Diego, CA). 22Rv1 cells purchased from ATCC were maintained in media supplemented with 10% fetal bovine serum (FBS). Before screening, 22Rv1 cells were preconditioned in assay medium. Cells were then detached and seeded in E-Plates 96 in assay medium. After overnight monitoring of growth once every hour, compounds were added to […] cells and remained in the medium until the end of the experiment. Cellular responses were then recorded once every 5 min for the first 5 h, and once every hour for an additional 100 h.

| Structure (SMILES) | AC50 | outcome |
| --- | --- | --- |
| FC(F)C(F)(F)OCC(Cn1cncn1)c1ccc(Cl)cc1Cl (stereo not given) | 60.5 µM (active) | – |
| CCCCOC(=O)c1ccccc1C(=O)O | – | inactive |
| CCc1cnc(C2=NC(C)(C(C)C)C(=O)N2)c(C(=O)O)c1 (stereo not given) | – | inactive |
| COc1ccc(C(=CC(=O)N2CCOCC2)c2ccc(Cl)cc2)cc1OC | 15.2 µM (active) | – |
| CCOP(=O)(SC(C)CC)N1CCSC1=O (stereo not given) | – | inactive |
| CCOP(=S)(OCC)Oc1ccc([N+](=O)[O-])cc1 | – | inactive |
| CC1(C(=O)Nc2ccc(O)c(Cl)c2Cl)CCCCC1 | 50 µM (active) | – |
| CN1COCN(Cc2cnc(Cl)s2)C1=N[N+](=O)[O-] | – | inactive |
| CSc1nc(NC(C)C)nc(NC(C)C)n1 | – | inactive |
| CCOP(=S)(Oc1cnc(C(C)(C)C)nc1)OC(C)C (stereo not given) | 50 µM (active) | – |
| O=C(O)c1cc(Oc2ccc(C(F)(F)F)cc2Cl)ccc1[N+](=O)[O-] | – | inactive |
| CCCCSP(=O)(SCCCC)SCCCC | 67.1 µM (active) | – |
| Nc1nc(N)nc(NC2CC2)n1 | – | inactive |
| COP(=O)(NC(C)=O)SC (stereo not given) | – | inactive |
| CC(COc1ccc(Oc2ccccc2)cc1)Oc1ccccn1 (stereo not given) | 64.6 µM (active) | – |
| CN(C)NC(=O)CCC(=O)O | – | inactive |
| CC1=NNC(=O)N(/N=C/c2cccnc2)C1 | – | inactive |
| Nc1c(Cl)cc([N+](=O)[O-])cc1Cl | 50 µM (active) | – |
| C#CC(C)(C)NC(=O)c1cc(Cl)cc(Cl)c1 | 26.4 µM (active) | – |
| CNC(=O)ON=C(C)SC | – | inactive |

| Structure (SMILES) | AC50 | outcome |
| --- | --- | --- |
| CCOP(=S)(OCC)Oc1cc(C)nc(C(C)C)n1 | – | inactive |
| CNC(=O)Oc1cccc2c1OC(C)(C)O2 | – | inactive |
| C#CCC1=C(C)C(OC(=O)C2C(C=C(C)C)C2(C)C)CC1=O (stereo not given) | 49.8 µM (active) | – |
| O=[N+]([O-])c1cc(C(F)(F)F)c(Cl)c([N+](=O)[O-])c1Nc1ncc(C(F)(F)F)cc1Cl | 10.6 µM (active) | – |
| C[N+]1(C)CCCCC1 | – | inactive |
| CC(C)N(C(=O)SCC(Cl)=C(Cl)Cl)C(C)C | 81 µM (active) | – |
| CCOP(=O)(OCC)Oc1cc(C)nc(C(C)C)n1 | – | inactive |
| CSc1nnc(C(C)(C)C)c(=O)n1N | – | inactive |
| CN(C)[C@@H]1C(=O)C(C(N)=O)=C(O)[C@@]2(O)C(=O)C3=C(O)c4c(O)cccc4[C@@](C)(O)[C@H]3[C@H](O)[C@@H]12 | 50 µM (active) | – |
| CCOP(=S)(OCC)Oc1ccc2c(C)c(Cl)c(=O)oc2c1 | 31 µM (active) | – |
| CCCOc1nn(C(=O)NS(=O)(=O)c2ccccc2C(=O)OC)c(=O)n1C | – | inactive |
| CCCOCC(=Nc1ccc(Cl)cc1C(F)(F)F)n1ccnc1 | 6 µM (active) | – |
| CC(Oc1cccc(Cl)c1)C(=O)O (stereo not given) | – | inactive |
| CCOP(=O)(NC(C)C)Oc1ccc(SC)c(C)c1 (stereo not given) | 32.7 µM (active) | – |
| Cc1cc(C2CC2)nc(Nc2ccccc2)n1 | 64.2 µM (active) | – |
| Cc1ccn2nc(S(=O)(=O)Nc3c(F)cccc3F)nc2n1 | – | inactive |
| COP(=O)(OC)OC(Br)C(Cl)(Cl)Br (stereo not given) | 61.3 µM (active) | – |
| CCc1cccc(CC)c1N(COC)C(=O)CCl | 50 µM (active) | – |
| CN(C)C(=O)Nc1cccc(C(F)(F)F)c1 | – | inactive |
| CCOC(=O)COc1cc(-c2nn(C)c(OC(F)F)c2Cl)c(F)cc1Cl | 16.6 µM (active) | – |
